Where “and” joins values, the source holds several entries; their conditions need not be identical. Identical values can stand only once. Records with an inconclusive call do not appear. A call without a number means that no potency is given here. Calls of active or inactive are those of the source. Unless noted, the call rests on the fitted dose curve; in most records, active means well fitted curve in the direction sought with a large enough effect; inconclusive means small, poorly fitted or top-dose-only effect, or another doubt; inactive means no such curve, though single readings can be large; an effect the other way counts as inactive or inconclusive.
Assays:
[1] = target: Alpha-galactosidase A (Homo sapiens) (UniProt P06280); experiment: Counterscreen for Glucocerebrosidase Inhibitors: qHTS Assay for Human alpha-Galactosidase at pH 4.5 (AID 992)
Alpha-galactosidase A (Homo sapiens), sequence (P06280 whole entry, looked up): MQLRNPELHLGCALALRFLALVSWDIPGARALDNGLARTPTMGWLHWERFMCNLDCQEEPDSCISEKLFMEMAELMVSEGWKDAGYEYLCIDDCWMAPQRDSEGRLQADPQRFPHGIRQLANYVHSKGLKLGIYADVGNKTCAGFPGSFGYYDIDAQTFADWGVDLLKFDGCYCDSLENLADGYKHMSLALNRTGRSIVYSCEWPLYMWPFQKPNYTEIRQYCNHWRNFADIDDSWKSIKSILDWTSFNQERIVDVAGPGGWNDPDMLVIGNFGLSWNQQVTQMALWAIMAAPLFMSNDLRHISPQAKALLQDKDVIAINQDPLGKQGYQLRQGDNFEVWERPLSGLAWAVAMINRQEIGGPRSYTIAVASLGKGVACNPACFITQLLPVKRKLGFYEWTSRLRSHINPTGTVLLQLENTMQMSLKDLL
Method in brief: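 Citrate buffer pH 4.5, Tween-20 0.005%. Enzyme 2 nM, substrate 80 uM, 20 min RT. Stop pH 10. Fluorescence Ex 365/Em 440. AC50 by Hill fit.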

[2] = target: alpha-glucosidase (Oryza sativa, rice) (UniProt Q653V4); experiment: Counterscreen for Glucocerebrosidase Inhibitors: qHTS Assay for Rice alpha-Glucosidase at pH 5.0 (AID 997)
Method in brief: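 Endpoint fluorogenic assay at pH 5.0: compounds (0.7 nM to 77 uM) titrated against 4 nM rice enzyme and 400 uM 4-MU-alpha-glucoside for 20 min at room temperature; NaOH/glycine stop, read ex 365/em 440 nm, Hill-fitted AC50.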

[3] = target: Alpha-galactosidase (Coffea arabica) (UniProt Q42656); experiment: Counterscreen for Glucocerebrosidase Inhibitors: qHTS Assay for Coffee Bean alpha-Galactosidase at pH 5.9 (AID 998)
Alpha-galactosidase (Coffea arabica), sequence (Q42656 whole entry, looked up): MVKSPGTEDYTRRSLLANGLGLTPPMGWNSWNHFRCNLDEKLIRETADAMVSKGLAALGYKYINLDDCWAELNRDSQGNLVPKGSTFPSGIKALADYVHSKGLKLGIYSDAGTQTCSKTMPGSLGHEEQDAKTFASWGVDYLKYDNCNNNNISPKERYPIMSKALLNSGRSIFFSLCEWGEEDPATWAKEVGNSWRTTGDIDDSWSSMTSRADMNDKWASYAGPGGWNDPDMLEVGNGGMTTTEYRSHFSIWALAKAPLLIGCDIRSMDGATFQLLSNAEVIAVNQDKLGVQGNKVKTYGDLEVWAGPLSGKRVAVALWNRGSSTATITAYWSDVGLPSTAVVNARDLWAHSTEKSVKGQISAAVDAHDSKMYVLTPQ
Method in brief: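 Fluorogenic 4-MU substrate hydrolysis, 80 uM substrate and 2 nM coffee bean alpha-galactosidase, pH 5.9 citrate buffer, 20 min at room temperature, then NaOH/glycine stop. Titration 0.7 nM–77 uM, normalized to no-enzyme and enzyme controls, AC50 via Hill equation.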

[4] = Validation of Assay for Modulators of Lamin A Splicing (AID 1459; active means well fitted curve in the direction sought with a large enough effect in the signal ratio; the % refers to the signal ratio;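 further: cells exposed to compound for two days before reading; ratio rise marks activators and ratio drop marks inhibitors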)
Method in brief: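 Readout: ratio of GFP (500-530 nm) to RFP (575-640 nm) total object intensity by 488 nm laser-scanning cytometry after 48 hrs. Cells were HeLa S3 clones carrying lamin A-EGFP minigene plus DsRed2 viability reporter; vehicle 0.5% DMSO final.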

[5] = qHTS Assay for Lipid Storage Modulators (AID 1519; calls by dose curve); conditions: Drosophila S3 cells, BODIPY lipid droplet/cell ratio, laser cytometry, cells loaded with oleic acid
Method in brief: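 Cells seeded at 5,000 per well were treated with compounds over a concentration series and loaded with oleic acid (400 uM, as added). Lipid droplet fluorescence (488 nm excitation, 500-530 nm channel) was read by laser-scanning cytometry and normalized to 20 uM Triacsin C.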

[6] = target: DNA repair nuclease/redox regulator APEX1 (Homo sapiens) (UniProt P27695); experiment: qHTS Validation Assay for Inhibitors of the Human Apurinic/apyrimidinic Endonuclease 1 (APE1) (AID 1705;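 further: TAMRA fluorescence gain over two minutes as APE1 cuts a quenched THF abasic duplex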)
DNA repair nuclease/redox regulator APEX1 (Homo sapiens), sequence (P27695 whole entry, looked up): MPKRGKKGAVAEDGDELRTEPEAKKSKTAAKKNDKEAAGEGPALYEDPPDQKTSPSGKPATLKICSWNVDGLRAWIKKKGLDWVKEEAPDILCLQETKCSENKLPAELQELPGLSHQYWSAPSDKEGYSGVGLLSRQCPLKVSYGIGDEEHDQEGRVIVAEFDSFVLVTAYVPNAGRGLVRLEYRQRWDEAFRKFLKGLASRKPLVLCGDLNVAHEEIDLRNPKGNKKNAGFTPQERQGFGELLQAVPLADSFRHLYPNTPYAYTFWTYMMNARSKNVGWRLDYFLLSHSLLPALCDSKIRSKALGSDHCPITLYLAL
Method in brief: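 Read-out: TAMRA fluorescence (525 nm ex, 598 nm em) from cleavage of a quenched THF abasic-site duplex, 50 nM final; activity taken as intensity change between third and first of three reads 60 s apart.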

[7] = Counterscreen for APE1 Inhibitors: Fluorescent Dye Displacement Validation Assay (AID 1707)
Method in brief: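 Signal: ThO fluorescence (ex 480 nm/em 540 nm) on binding 50 nM dsDNA; displacement by test compound reduces it. Conditions: 250 nM dye, 50 mM Tris-HCl pH7.5, 2 mM MgCl2, 50mM NaCl, 0.01% Tween-20.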

[8] = target: Endonuclease 4 (Escherichia coli (strain K12)) (UniProt P0A6C1); experiment: Counterscreen for APE1 Inhibitors: qHTS Validation Assay for Inhibitors of Endonuclease IV (AID 1708)
Method in brief: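 Incision of a double-stranded 50 nM TAMRA/BHQ-2 abasic substrate was followed kinetically (525/598 nm, reads every 60 s) after 15 min enzyme–compound preincubation with 2 nM EndoIV in pH 7.5 Tris buffer with MgCl2, DTT and Tween-20; concentration-response format.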

[9] = qHTS for differential inhibitors of proliferation of Plasmodium falciparum line GB4 (AID 1816); conditions: Potency: Plasmodium falciparum GB4 proliferation inhibition;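 further: parasite growth measured after 72 h incubation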; further: potency means the concentration at half of the fitted maximal effect
[10] = qHTS for differential inhibitors of proliferation of Plasmodium falciparum line 3D7 (AID 1876); further: potency means the concentration at half of the fitted maximal effect
[11] = qHTS for differential inhibitors of proliferation of Plasmodium falciparum line D10 (AID 1877);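 further: parasites grown with compound for 72 h before DNA staining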
[12] = qHTS for differential inhibitors of proliferation of Plasmodium falciparum line Dd2 (AID 1882); conditions: Potency: Plasmodium falciparum Dd2 proliferation inhibition; further: nearly all actives have a fitted effect of over 65% in size; further: potency means the concentration at half of the fitted maximal effect
Method in brief: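 SYBR Green DNA fluorescence (ex 485, em 535 nm) after overnight lysis quantifies parasite growth; compound exposure lasted 72 h at 37 C on infected red cells at 2.5% hematocrit, 0.3% parasitemia (final). Artemisinin 0.29 uM and vehicle wells define normalization.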

[13] = qHTS for differential inhibitors of proliferation of Plasmodium falciparum line W2 (AID 1883); conditions: Potency: Plasmodium falciparum W2 proliferation inhibition;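 further: potency means the concentration at half of the fitted maximal effect; parasites grown with compound for 72 h before lysis and staining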
[14] = qHTS for differential inhibitors of proliferation of Plasmodium falciparum line HB3 (AID 1886); conditions: Potency: Plasmodium falciparum HB3 proliferation inhibition;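 further: parasites grown with compound for 72 h before SYBR Green readout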
[15] = target: Ferritin light chain (Equus caballus) (UniProt P02791); experiment: qHTS Validation Assay for Identification of Novel General Anesthetics (AID 2323)
Ferritin light chain (Equus caballus), sequence (P02791 2-175 limits assumed): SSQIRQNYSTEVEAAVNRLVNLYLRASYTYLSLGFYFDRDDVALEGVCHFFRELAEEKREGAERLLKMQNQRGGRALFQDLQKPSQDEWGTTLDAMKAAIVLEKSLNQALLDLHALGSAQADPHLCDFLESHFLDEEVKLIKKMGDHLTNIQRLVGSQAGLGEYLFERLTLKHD
Method in brief: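 10 uM horse-spleen apoferritin + 1-AMA (50% saturated, PBS); cpd pin-transferred, 10 min RT. Ex 380/Em 535 nm endpoint. Activity normalized between free 1-AMA and 1-AMA/apoferritin; 4-parameter Hill fit of concentration-response.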

[16] = qHTS for differential inhibitors of proliferation of Plasmodium falciparum line 7G8 (AID 1815);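 further: parasite growth measured after three days of incubation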; further: potency means the concentration at half of the fitted maximal effect
[17] = qHTS Assay for Modulators of Human Peripheral Myelin Protein 22 (PMP22) Expression/Activity (AID 1967; active means well fitted curve in the direction sought with a large enough effect in the signal ratio; the % refers to the signal ratio)
Method in brief: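 Mouse MSC80 Schwann line, Pmp22 promoter–CBG68 reporter, EF-alpha–CBR internal control. 24h compound exposure, 37 °C/5% CO2, DMEM + 10% FBS. Readout: corrected green/red luminescence ratio, normalized to untreated cells; concentration-response curves fitted and classified.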

[18] = measured here: cell count channel max response
[19] = measured here: lipid channel max response

Question: With `C[C@]12N[C@H](Cc3ccccc31)c1ccccc12` as the molecule, how does the outcome [1] read?
Answer: inactive

Question: What about the outcome [2] of the same molecule?
Answer: inactive

Question: What about the outcome [3] of the same molecule?
Answer: inactive

Question: What about the outcome [4] of the same molecule?
Answer: inactive

Question: What about the activity change, negative = inhibition ([5]; at 57.5 µM (top of the series)) of the same molecule?
Answer: -1.18% (inactive)

Question: And the max response [5, 18]?
Answer: 51.7%

Question: And the max response [5, 19]?
Answer: 40.7%

Question: What about the Potency [6] of the same molecule?
Answer: inactive

Question: And the Potency [7]?
Answer: inactive

Question: And the Potency [8]?
Answer: inactive

Question: And the Potency [9]?
Answer: 1.78 µM (active)

Question: What about the Potency [10] of the same molecule?
Answer: inactive

Question: And the Potency [11]?
Answer: inactive

Question: And the Potency [12]?
Answer: 7.08 µM (active)

Question: What about the Potency [13] of the same molecule?
Answer: 1.58 µM (active)

Question: What about the Potency [14] of the same molecule?
Answer: inactive

Question: What about the outcome [15] of the same molecule?
Answer: inactive

Question: With `CCCCc1ccc(C(=O)O)nc1` as the molecule, how does the outcome [1] read?
Answer: inactive

Question: What about the outcome [2] of the same molecule?
Answer: inactive

Question: What about the outcome [3] of the same molecule?
Answer: inactive

Question: And the outcome [4]?
Answer: inactive

Question: What about the activity change, negative = inhibition ([5]; at 25.7 µM (top of the series)) of the same molecule?
Answer: -2.75% (inactive)

Question: And the activity change, negative = inhibition ([5]; at 57.5 µM (top of the series))?
Answer: 1.57% (inactive)

Question: And the max response [5, 18]?
Answer: 0.85% and 4.91%

Question: What about the max response [5, 19] of the same molecule?
Answer: -1.53% and 6.42%

Question: And the Potency [6]?
Answer: inactive

Question: And the Potency [7]?
Answer: inactive

Question: What about the Potency [16] of the same molecule?
Answer: inactive

Question: What about the Potency [9] of the same molecule?
Answer: inactive

Question: And the Potency [11]?
Answer: inactive

Question: And the Potency [12]?
Answer: inactive

Question: What about the outcome [15] of the same molecule?
Answer: inactive

Question: Which results are given for `NC1CCc2cc(O)c(O)cc2C1` (configuration not stated)?
Answer: outcome [4]: inactive; activity change, negative = inhibition ([5]; at 57.5 µM (top of the series)): -0.984% (inactive); max response [5, 18]: -18.2%; max response [5, 19]: -19.2%; Potency [6]: inactive; Potency [8]: inactive; Potency [16]: inactive; Potency [10]: inactive; Potency [12]: inactive; Potency [13]: 14.1 µM (active); outcome [17]: inactive; outcome [15]: inactive

Question: Which results are given for `CN1C2CCC1CC(OC(=O)c1cc(Cl)cc(Cl)c1)C2` (configuration not stated)?
Answer: outcome [4]: inactive; activity change, negative = inhibition ([5]; at 57.5 µM (top of the series)): -1.85% (inactive); max response [5, 18]: -22.1%; max response [5, 19]: -22.4%; Potency [6]: inactive; Potency [7]: inactive; Potency [8]: inactive; Potency [16]: 6.31 µM (active); Potency [9]: 12.6 µM (active); Potency [10]: 10 µM (active); Potency [12]: inactive; Potency [13]: 8.91 µM (active); outcome [15]: inactive
